What all share (settings): mRNA level, 48 h; actives raise or lower the signal
Read-out in test [1]: Insulin Like Growth Factor 1 (IGF1), IGF1 (gene 3479)
Nature of the test: LTEA_HepaRG_IGF1: Life Technologies and Expression Analysis (LTEA) Assay for Insulin Like Growth Factor 1 (IGF1) using HepaRG (AID 2283506). An outline of the steps:
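Differentiated human HepaRG cells were dosed for 48 h in serum-free induction medium with 0.5% DMSO, eight half-log concentrations up to 100 uM, in duplicate. IGF1 mRNA was quantified by qRT-PCR normalized to ACTB, GAPDH, POLR2A; bidirectional fitting versus DMSO.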

Read-out in test [2]: Intercellular Adhesion Molecule 1 (ICAM1), ICAM1 (gene 3383)
Nature of the test: LTEA_HepaRG_ICAM1: Life Technologies and Expression Analysis (LTEA) Assay for Intercellular Adhesion Molecule 1 (ICAM1) using HepaRG (AID 2283507). An outline of the steps:
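Differentiated human HepaRG cells in serum-free induction medium exposed 48 h in duplicate to 8 half-log concentrations (top 100 uM, 0.5% DMSO). ICAM1 mRNA quantified by TaqMan qRT-PCR, normalized to ACTB, GAPDH and POLR2A; bidirectional fitting versus DMSO.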

Read-out in test [3]: Insulin-like growth factor-binding protein 1 (IGFBP1), IGFBP1 (gene 3484)
Nature of the test: LTEA_HepaRG_IGFBP1: Life Technologies and Expression Analysis (LTEA) Assay for Insulin-like growth factor-binding protein 1 (IGFBP1) using HepaRG (AID 2283508). The essentials:
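HepaRG cells, plated 48 h then switched to serum-free induction medium, exposed in duplicate for 48 h to 8-point half-log series from 100 uM in 0.5% DMSO. mRNA measured by qRT-PCR, normalized to ACTB/GAPDH/POLR2A; bidirectional fit versus DMSO.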

Read-out in test [4]: Interleukin 6 (IL6), IL6 (gene 3569)
The test can be described thus: LTEA_HepaRG_IL6: Life Technologies and Expression Analysis (LTEA) Assay for Interleukin 6 (IL6) using HepaRG (AID 2283509). An outline of the steps:
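HepaRG cells exposed in duplicate for 48 h to eight half-log concentrations, top 100 uM, in 0.5% DMSO serum-free induction medium. mRNA measured by qRT-PCR, normalized to ACTB, GAPDH and POLR2A. Bidirectional fit versus DMSO.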

Read-out in test [5]: Interleukin 6 Receptor (IL6R), IL6R (gene 3570)
Nature of the test: LTEA_HepaRG_IL6R: Life Technologies and Expression Analysis (LTEA) Assay for Interleukin 6 Receptor (IL6R) using HepaRG (AID 2283510).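 On AC50: TaqMan qRT-PCR signal normalized to ACTB GAPDH and POLR2A housekeeping genes.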 An outline of the steps: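 Differentiated human HepaRG cells, plated 48 h then switched to serum-free induction medium, were dosed in duplicate for 48 h at eight half-log concentrations up to 100 uM in 0.5% DMSO. IL6R mRNA quantified by qRT-PCR, normalized to ACTB/GAPDH/POLR2A; bidirectional fit versus DMSO.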

Read-out in test [6]: Keratin 19 (KRT19), KRT19 (gene 3880)
Nature of the test: LTEA_HepaRG_KRT19: Life Technologies and Expression Analysis (LTEA) Assay for Keratin 19 (KRT19) using HepaRG (AID 2283512). An outline of the steps:
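Differentiated HepaRG cells in serum-free induction medium, exposed 48 h in duplicate to 8 half-log concentrations up to 100 uM in 0.5% DMSO. KRT19 mRNA by qRT-PCR, normalized to ACTB, GAPDH, POLR2A; bidirectional fit vs DMSO.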

Read-out in test [7]: JUN Transcription Factor, JUN (gene 3725)
Nature of the test: LTEA_HepaRG_JUN: Life Technologies and Expression Analysis (LTEA) Assay for JUN Transcription Factor using HepaRG (AID 2283513). An outline of the steps:
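Differentiated HepaRG cells were exposed to chemicals for 48 h in serum-free induction medium, 8 concentrations from 100 uM in half-log steps, 0.5% DMSO vehicle, in duplicate. JUN mRNA was quantified by TaqMan qRT-PCR, normalized to ACTB, GAPDH, POLR2A.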

Read-out in test [8]: Lipoprotein lipase (LPL), LPL (gene 4023)
Nature of the test: LTEA_HepaRG_LPL: Life Technologies and Expression Analysis (LTEA) Assay for Lipoprotein lipase (LPL) using HepaRG (AID 2283515). The essentials:
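Differentiated HepaRG cells, plated 48 h, then exposed 48 h in serum-free induction medium to 8 concentrations (top 100 uM, half-log steps) in 0.5% DMSO, duplicate. LPL mRNA measured by qRT-PCR, normalized to ACTB, GAPDH and POLR2A.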

Read-out in test [9]: Hypoxia-inducible factor 1-alpha (Homo sapiens) (UniProt Q16665)
Nature of the test: LTEA_HepaRG_HIF1A: Life Technologies and Expression Analysis (LTEA) Assay for Hypoxia-inducible factor 1 (HIF1A) Trancription factor using HepaRG (AID 2283503). The essentials:
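HepaRG, 48 h exposure, 8-pt half-log series from 100 uM, 0.5% DMSO vehicle, duplicates. Readout: HIF1A transcript by qRT-PCR (Fluidigm array), housekeeping-normalised. Bidirectional curve fit vs DMSO baseline.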

Read-out in a further test: HGF (gene 3082)
Nature of the test: LTEA_HepaRG_HGF: Life Technologies and Expression Analysis (LTEA) Assay for Hepatocyte Growth Facto (HGF) using HepaRG (AID 2283505). The essentials: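 Differentiated HepaRG cells in serum-free induction medium exposed 48 h in duplicate, 8 half-log concentrations from 100 uM in 0.5% DMSO. HGF mRNA by qRT-PCR, normalised to ACTB, GAPDH, POLR2A; bidirectional fitting.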

Structures are written as SMILES. The source made the active and inactive calls. How the source made its calls: active means hit-call score of the fitted dose curve at least 0.9, where 1 is the maximum; inactive means score below 0.9.

Hypoxia-inducible factor 1-alpha (Homo sapiens), sequence (Q16665 whole entry, looked up): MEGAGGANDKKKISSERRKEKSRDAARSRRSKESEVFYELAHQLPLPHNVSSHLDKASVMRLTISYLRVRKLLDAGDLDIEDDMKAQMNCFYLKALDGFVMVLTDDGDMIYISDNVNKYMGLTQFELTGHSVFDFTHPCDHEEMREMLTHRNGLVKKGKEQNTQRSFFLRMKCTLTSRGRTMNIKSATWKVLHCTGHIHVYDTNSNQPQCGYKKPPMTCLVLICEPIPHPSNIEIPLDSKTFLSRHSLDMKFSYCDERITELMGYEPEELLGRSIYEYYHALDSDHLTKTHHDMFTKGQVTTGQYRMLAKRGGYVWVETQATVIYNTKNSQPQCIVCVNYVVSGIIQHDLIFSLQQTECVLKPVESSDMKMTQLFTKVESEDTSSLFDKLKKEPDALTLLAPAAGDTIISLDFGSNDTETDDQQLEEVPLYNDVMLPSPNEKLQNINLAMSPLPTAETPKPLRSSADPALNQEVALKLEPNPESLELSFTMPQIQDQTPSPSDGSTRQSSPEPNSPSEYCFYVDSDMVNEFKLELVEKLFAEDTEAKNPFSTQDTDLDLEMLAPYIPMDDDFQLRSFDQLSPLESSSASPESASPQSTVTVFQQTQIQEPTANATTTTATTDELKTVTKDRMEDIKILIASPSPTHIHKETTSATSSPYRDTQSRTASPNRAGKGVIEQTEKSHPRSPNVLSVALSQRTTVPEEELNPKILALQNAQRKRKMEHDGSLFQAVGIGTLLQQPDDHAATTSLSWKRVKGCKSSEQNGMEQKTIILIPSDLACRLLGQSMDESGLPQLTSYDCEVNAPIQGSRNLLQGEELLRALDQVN

On to `CC(=O)Nc1ccc(O)cc1`, for which the compound was called inactive in test [1], in test [2], in test [3], in test [4], in test [5] and in [6]. Further, the call in [7] and in test [8] was inactive.
As for `O=C(c1ccccc1)c1ccccc1`, the call (in [9]; with HGF (gene 3082); in [1]; in test [2]; in test [3]; in test [4]) was inactive. For the same compound, the result in test [5], in [6], in test [7] and in [8] was inactive.
In general, AC50 refers to the midpoint of the concentration-response curve, whichever way the signal moves. Turning to `CCCCCCCCCCCCOS(=O)(=O)O`, the compound was called inactive (in test [9]; with HGF (gene 3082); in test [2]; in [4]; in [8]). The AC50 in [3] was 79.1 µM (active); in test [5] it was 93.1 µM (active); in test [6] it was 79.9 µM (active); in test [7], 50 µM (active).
For the compound `CCCCC=O`, the compound was classed as inactive (in test [9]; with HGF (gene 3082); in [1]; in test [2]; in test [3]; in [4]). Besides, the result in [5], in [6], in test [7] and in [8] was inactive.
Regarding `O=C(CCCN1CCC(O)(c2ccc(Cl)cc2)CC1)c1ccc(F)cc1`, the AC50 was 78.5 µM (active) in [1]; 75 µM (active) in test [2]; 71.1 µM (active) in test [3]; 80.9 µM (active) in [4]; 50 µM (active) in test [5]; 36.7 µM (active) in [6]. In addition, the figures for the AC50 in test [7] and in test [8] were 82.7 µM (active) and 34.4 µM (active), respectively.
With `O=C1NS(=O)(=O)c2ccccc21`, the result (in test [9]; in the test with HGF (gene 3082); in test [1]; in test [2]; in test [3]; in test [4]) was inactive. The compound was called inactive in test [5], in test [6], in [7] and in test [8].
For `CCCCC(CC)C(=O)O` (stereo not given), the compound was called inactive (in [9]; with HGF (gene 3082); in test [1]; in [2]; in test [3]; in test [4]). Further, the compound was classed as inactive in test [5], in test [6], in test [7] and in [8].
Take `CN(C)CCOC(c1ccccc1)c1ccccc1`: the outcome (with HGF (gene 3082); in test [1]; in [2]; in test [3]; in test [4]; in test [5]) was inactive. The call in test [6] and in test [7] was inactive. Moreover, the AC50 in test [8] is 50 µM (active).
As for `Cc1[nH]nc2c1N=C(c1ccccc1Cl)c1cc([N+](=O)[O-])ccc1N2`, the outcome in [9], in test [2] and in [5] was inactive. In addition, the AC50 with HGF (gene 3082) was 2.84 µM (active); in [1] it was 1.88 µM (active); in test [3], 79.6 µM (active); in test [6] it was 1.24 µM (active); in [7] it was 20.5 µM (active); in [8] it was 13 µM (active).
As to `CCCCCCCCCCCCCCC`, the compound was called inactive (in test [9]; with HGF (gene 3082); in test [1]; in test [2]; in test [3]; in [4]). The outcome in test [5], in test [6], in [7] and in [8] was inactive.
For the compound `CCCCc1oc2ccccc2c1C(=O)c1cc(I)c(OCCN(CC)CC)c(I)c1`, the AC50 in test [9] is 64.5 µM (active); in [1], 46.2 µM (active); in test [2], 59.5 µM (active); in test [3], 54 µM (active); in test [4] it was 61.9 µM (active); in [6], 37.8 µM (active). The AC50 in [7] was 66.1 µM (active); in test [8], 47.6 µM (active). For the same compound, the call (with HGF (gene 3082); in test [5]) was inactive.
For `CN(Cc1cnc2nc(N)nc(N)c2n1)c1ccc(C(=O)N[C@@H](CCC(=O)O)C(=O)O)cc1`, the call (with HGF (gene 3082); in test [1]; in test [2]; in [3]; in [4]; in test [5]) was inactive. Besides, the compound was classed as inactive in test [6], in test [7] and in [8].
For `N=C(N)c1ccc(OCCCCCOc2ccc(C(=N)N)cc2)cc1`, the AC50 in [9] was 4.28 µM (active); with HGF (gene 3082), 13.8 µM (active); in test [1] it was 11.1 µM (active); in test [2], 10.9 µM (active); in test [3], 3.52 µM (active); in test [4], 9.85 µM (active). In addition, the AC50 in test [5] is 29.3 µM (active); in test [6], 31 µM (active); in test [7], 12.6 µM (active); in test [8], 68.9 µM (active).
Consider `OCC(CO)(CBr)CBr`, for which the compound was classed as inactive (in test [9]; with HGF (gene 3082); in test [1]; in test [2]; in test [3]; in test [4]). For the same compound, the call in [5], in test [6], in test [7] and in [8] was inactive.
On to `CS(=O)(=O)c1ccc([C@@H](CC2CCCC2)C(=O)Nc2cnccn2)cc1Cl`, for which the outcome in test [9], in test [4], in [5], in test [6], in test [7] and in [8] was inactive. Further, the AC50 in test [1] was 32.8 µM (active); in test [2] it was 73.7 µM (active); in test [3], 75.2 µM (active).
`CCC(C)c1ccccc1O` (stereo not given): the result (with HGF (gene 3082); in test [1]; in test [2]; in test [3]; in test [4]; in test [5]) was inactive. For the same compound, the result in test [6], in test [7] and in test [8] was inactive.

These data come from PubChem BioAssay (EPA / NIEHS).
